Screening data as filed in PubChem.
PI4K2A block: inhibitors of human PI4K2A; purified PI4K2A, ADP-Glo luminescence, 1 h; stronger effect = lower value; Q9BTU6; activity change, negative = inhibition, % at 76.9 µM; AID 1346378; hit rate 0.13% among 420,000; in the data active = activity change below about -50%; inconclusive = mostly about -30% to -49%
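PI4K2A activity was measured by ADP-Glo luminescence: enzyme (4 ug/mL stock) and phosphatidylinositol (1.2 mM stock) in Tris pH 7.5/MgCl2/EGTA/Triton X-100 buffer were reacted with ATP (300 microM stock) for one hour at ambient temperature.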
GLS inh: blocks human kidney-isoform glutaminase activity; O94925; hit rate 0.21% among 410,000; Potency, µM (titrated, usually from 45.5 µM), most hits filed as inhibitors; GLS enzymatic activity, qHTS titration; AID 624170
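Human kidney-isoform GLS in 45 mM KH2PO4 pH 8.2, 0.02% Tween-20, with compound, started with 1mM L-Glutamine (added stock). Glutamate oxidase/HRP/Amplex red coupled fluorescence read at start and after 30 min at RT.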
PLK1 PBD block: blocks phosphopeptide binding to human PLK1 polo-box domain; Plk1 PBD binding of FITC phosphopeptide, fluorescence polarization; P53350; hit rate 2.8% among 360,000; AID 720504; Potency, µM, most hits filed as inhibitors; note: series mostly up to about 57 µM; nearly all actives have a fitted effect of over 65% in size
KAT2A inh: blocks human GCN5L2 histone acetyltransferase; AID 504327; Potency, µM (titrated, usually from 58.9 µM), hits mostly inhibitors; hit rate 0.21% among 390,000; GCN5L2 HAT assay, ThioGlo1 CoA-SH fluorescence
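ThioGlo1-coupled HAT assay: 20nM GCN5L2, 70uM acetyl-CoA, 75uM H3(1-25) peptide, pH 7.5. Fluorescence read at 340/540nm at start and after 20 min at room temperature.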
VDR inh: blocks the human vitamin D receptor. VDR-SRC2-3 peptide fluorescence polarization, 2 h. Potency, µM, hits mostly inhibitors. hit rate 0.93% among 400,000
Target sequence (P11473 whole entry, looked up): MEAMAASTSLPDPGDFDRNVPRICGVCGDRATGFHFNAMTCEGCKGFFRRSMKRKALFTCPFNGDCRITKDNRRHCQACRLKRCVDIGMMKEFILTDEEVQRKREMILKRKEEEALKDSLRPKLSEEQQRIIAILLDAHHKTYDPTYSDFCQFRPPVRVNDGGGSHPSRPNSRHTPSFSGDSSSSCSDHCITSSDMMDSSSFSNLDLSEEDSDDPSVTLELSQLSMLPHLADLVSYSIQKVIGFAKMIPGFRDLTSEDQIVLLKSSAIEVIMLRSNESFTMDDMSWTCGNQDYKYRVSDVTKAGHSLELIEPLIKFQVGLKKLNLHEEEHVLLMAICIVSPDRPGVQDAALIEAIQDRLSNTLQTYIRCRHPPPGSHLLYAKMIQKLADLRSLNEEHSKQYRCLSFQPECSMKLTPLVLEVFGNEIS
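Signal is fluorescence polarization, reporting how far test compounds block the interaction of VDR with the SRC2-3 coregulator peptide after a 2 h room-temperature incubation.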
A number is an active result; . = inactive; ? = inconclusive; / = no result given. Compounds with a hit are over-represented: about 3.1% of the library has one in this group of screens. Unless noted, calls come from the whole dose curve; as a rule, active = well fitted curve in the direction sought with a large enough effect; inconclusive = small, poorly fitted or top-dose-only effect, or another doubt; inactive = no such curve, though single readings can be large; an effect the other way counts as inactive or inconclusive.

SMILES	PI4K2A block	GLS inh	PLK1 PBD block	KAT2A inh	VDR inh
O=C1/C(=C/c2ccccc2)CCc2ccc(Cl)nc21	.	.	.	/	50µM
CC1=C(C(=O)OC(C)C)C(c2cccc([N+](=O)[O-])c2)C(C(=O)OC2CN(C(c3ccccc3)c3ccccc3)C2)=C(N)N1 (stereo unspecified)	.	.	/	.	.
COC(=O)c1ccc(S(=O)(=O)N2CCC(NC(=O)CCc3ccccc3)CC2)cc1	.	/	/	/	/
COc1ccc(-n2c(COc3ccccc3)nnc2SCC(=O)Nc2ccccc2-c2ccccc2)cc1	.	/	/	/	/
NS(=O)(=O)c1ccc(NC(=S)N2CCN(C(=O)C3CCCO3)CC2)cc1 (stereo unspecified)	.	.	11µM	.	?
CCC(CO)Oc1cc(NCc2cccc(C)c2)c2ncn(C(C)C)c2c1 (stereo unspecified)	.	.	.	.	89.1µM
COc1ccc(C2CC(=O)c3cnc(N4CCN(Cc5ccccc5)CC4)nc3C2)cc1 (stereo unspecified)	.	?	21.2µM	.	.
CCOc1cc(/C=C(/C#N)C(=O)Nc2ccc(OC)cc2)ccc1OCc1ccc(C(=O)O)cc1	.	?	27µM	.	.
O=C(CCN1C(=O)COc2ccccc21)NCc1cccs1	.	.	24µM	.	.
COC(=O)[C@]12C[C@H](CC(=O)N3CCOCC3)C(=O)N(CCc3ccc(OC)c(OC)c3)C1=C[C@H](C1CCCC1)O[C@@H]2C	.	/	/	/	/
COCCCN1C(=O)[C@H](CC(=O)NCc2cccc3ccccc23)[C@]2(C(=O)OC)CCCCC=C12	.	/	/	/	/
O=C(c1ccc2nc(Cc3ccccc3F)oc2c1)N1CC[C@H](O)C1	.	.	24µM	.	?
Nc1ccc(C2=Nc3cccc4cccc(c34)N2)cc1	.	.	.	.	.
O=c1cc(-c2cccc(-c3ccc(C(F)(F)F)cc3)c2)c2cc3c(cc2o1)OCO3	/	/	/	.	.
COC(=O)NC1CCS(=O)(=O)C1 (stereo unspecified)	.	.	.	.	.
Cc1ccc2c(c1)C(=O)CCN2	.	.	.	.	.
CC(=O)N1CC[n+]2c(-c3ccc(Cl)cc3Cl)csc21	.	.	?	.	40µM
COc1ccc(/C=N/Nc2nc(=O)[nH]nc2C)cc1[N+](=O)[O-]	.	.	.	.	.
Cc1ccc(NC(=O)CSc2ccc(C(N)=O)cc2[N+](=O)[O-])cc1	.	.	.	.	.
CCCOc1ccccc1NC(=O)c1ccc(N)cc1	.	.	.	.	.
CC1=NN(Cc2ccccc2)C(=O)C1C(c1ccc(Cl)cc1)C(C#N)C#N (stereo unspecified)	.	.	7.5µM	.	40µM
Cc1ccccc1Nc1c(-c2ccco2)nc2c(C)cccn12	.	.	/	.	.
CCC(NC(=O)C1CCCN(c2ncccn2)C1)c1ccccc1 (stereo unspecified)	.	/	/	/	/
CC(=O)Nc1ccc(S(=O)(=O)Nc2cc([N+](=O)[O-])ccc2C)cc1	.	.	6.7µM	.	?
CCOC(=O)N1CCN(C(=O)CSCC(=O)N=c2sc3cc(OC)ccc3n2C)CC1	.	.	26.7µM	/	?
SMILES	PI4K2A block	GLS inh	PLK1 PBD block	KAT2A inh	VDR inh
CCC(CC)C(=O)Nc1nc2c(s1)CC(C)CC2 (stereo unspecified)	.	.	/	.	.
CCOCCn1c(SCCCc2ccccc2)nc2c1c(=O)[nH]c(=O)n2C	.	.	?	.	.
CC(=O)[C@]1(O)Cc2c(O)c3c(c(O)c2[C@@H](O[C@H]2C[C@H](N)[C@H](O)[C@H](C)O2)C1)C(=O)c1c(O)cccc1C3=O	/	.	/	.	.
CCOC(=O)C(CC(=O)O)NCc1ccco1 (stereo unspecified)	.	.	.	.	.
COC(=O)C(NC(=O)c1ccccc1)=C(C)C	.	?	3.4µM	.	.
COc1ccc(C(=O)Nc2ccc(Cl)c(S(=O)(=O)Nc3ccccc3OC)c2)cc1	.	.	.	.	.
C=CCOn1c(=O)c(-c2ccc(OC)cc2)[n+]([O-])c2ccccc21	.	.	12µM	.	.
CCN(Cc1ccncc1)C(=O)c1cc(COc2c(F)cccc2F)on1	.	.	29.9µM	.	?
CC1=C(C(=O)Nc2ccccc2)C2(CCCCC2)C(C#N)=C(SCC(N)=O)N1	.	?	3.36µM	.	?
CC[C@H](C)[C@H](NC(=O)[C@H](CC(=O)O)NC(=O)[C@H](CC(C)C)NC(=O)[C@H](Cc1cnc[nH]1)NC(=O)[C@H](C)NC(=O)[C@H](Cc1ccccc1)NC(=O)[C@H](Cc1ccc(O)cc1)NC(=O)[C@@H](NC(=O)[C@H](C)NC(=O)[C@H](CCC(=O)O)NC(=O)[C@H](CCCCN)NC(=O)[C@H](CC(=O)O)NC(=O)[C@H](CCSC)NC(=O)[C@H](CC(C)C)NC(C)=O)C(C)C)C(=O)N[C@H](C(=O)N[C@@H](Cc1c[nH]c2ccccc12)C(=O)O)[C@@H](C)CC	/	/	/	.	.
Oc1ccc(/C=N/N2CCN(C3c4ccccc4-c4ccccc43)CC2)cc1O	.	11.2µM	.	.	.
O=C(OCC#CCSc1nnc(-c2ccccc2)o1)c1ccc(F)cc1	.	/	/	/	/
CCCCCCCCCCCCCCCCOCCOCCOCCOCCOCCOCCOCCOCCOCCOCCOCCOCCOCCOCCOCCOCCOCCOCCOCCOCCO	/	.	/	.	.
Cc1ccc(NC(=O)Cn2c(=O)c(CNc3ccccc3)cc3cc4c(cc32)OCCO4)cc1	.	.	/	.	.
CCOC(=O)c1c(NC(=O)Cn2cnc([N+](=O)[O-])n2)sc(C)c1C	.	.	23.8µM	.	.
N#CC(C#N)=C1C=CC=CN1/C(=C\c1ccco1)C(=O)c1ccc(Br)cc1	.	.	3µM	.	10µM
O=C1NC(=O)/C(=C/c2ccc(-c3cc(C(=O)O)ccc3Cl)o2)S1	.	.	?	.	.
COc1ccc(CSC2=C(C#N)C(=O)NC3(CCCCC3)S2)cc1	.	.	.	/	/
O=C1CCC2(CCC(c3ccccc3)CC2)N1CCO (stereo unspecified)	.	/	/	/	/
N[C@@H](C(=O)N[C@@H]1C(=O)N2C(C(=O)O)=C(CSc3cn[nH]n3)CS[C@H]12)c1ccc(O)cc1	/	6.3µM	/	/	/
CCc1ccccc1NC(=S)N1CCNC(=O)C1CC(=O)OC (stereo unspecified)	.	.	21µM	.	.
CN(C)CC(=O)N[C@H]1C[C@@H]2O[C@@H](CO)CC[C@@H]2O[C@@H]1CCc1ccc(C2=CCCCC2)cc1	.	/	/	/	/
O=C(/C=C/c1ccccc1)N1CCOCC1	.	.	.	.	.
Cc1sc2nc3c(C(=O)N4CCCC4)cc(C(=O)c4ccccc4O)cn3c(=O)c2c1C	.	.	24µM	.	.
O=C(N/N=C/c1ccc(N2CCOCC2)cc1)c1ccccc1OCCOc1ccccc1	.	?	2.99µM	.	?
SMILES	PI4K2A block	GLS inh	PLK1 PBD block	KAT2A inh	VDR inh
COc1ccccc1NC(=O)CSc1nc2ccccc2c2nc(-c3ccccc3)nn12	.	.	/	.	.
O=C(c1ccc(Cl)c(Cl)c1)N1CCC(Oc2cccnc2)CC1	.	/	/	/	/
CCN(CC)C(=O)CC[C@@H]1CC[C@]2(CCCN(C(=O)c3ccno3)C2)O1	.	/	/	/	/
O=C(NCc1ccccc1Cl)c1ccc(NC(=O)c2nsc3ccccc23)cc1	.	.	/	.	.
CC(C)(C)c1ccc(OCCOCCn2c(-c3ccc(Cl)cc3)nc3ccccc3c2=O)cc1	.	.	/	.	.
O=C(NC(=S)Nc1ccc(S(=O)(=O)Nc2ncccn2)cc1)c1ccc(Br)cc1	.	.	10.6µM	.	.
CCOc1cc(/C=N/NC(=O)c2ccc(=O)n(C)c2)ccc1O	.	7.9µM	.	.	.
